Experimental findings from PubChem BioAssay (NCI) are described below.

The panel holds about 83,000 compounds, 20% with a hit somewhere; the sample as a whole holds those more often.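 Percent growth is the endpoint: 0 to 100 indicates growth inhibition (40 means 60% inhibition), 0 means no net growth, and negative values indicate cell death.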 Unmarked numbers belong to inactive results. Active and inactive are the calls of the source. Rule for the calls: active = growth percent below 10; inactive = the rest.

What all share (assay): NCI-60 one-dose screen, 48 h (100 = growth as untreated, 0 = no growth, -100 = all killed)
Common to all, as to details: 10 µM unless noted

In experiment [1] the test system is DU-145 prostate.
The test system of experiment [2] is K-562 leukemia.
Experiment [3] has as its system MALME-3M melanoma.
For experiment [4], the system named is MDA-MB-231 breast.
Experiment [5] has as its system RXF 393 renal.
The subject of experiment [6] is SF-268 CNS.
Experiment [7] deals with SF-295 CNS.
For experiment [8], the system named is SF-539 CNS.
Experiment [9] relates to UACC-257 melanoma.
Experiment [10] relates to M14 melanoma.
Experiment [11] has as its system HCT-15 colon.
Experiment [12] relates to HT29 colon.
Experiment [13] has as its system SNB-75 CNS.
Experiment [14] deals with SNB-19 CNS.
For experiment [15], the system named is U251 CNS.
Experiment [16] relates to PC-3 prostate.
Experiment [17] deals with SK-MEL-5 melanoma.
The test system of experiment [18] is UACC-62 melanoma.
The test system of experiment [19] is LOX IMVI melanoma.
The subject of experiment [20] is SK-MEL-28 melanoma.

Regarding `CC1=C(CCC(C)NCc2ccc(OCCCN3CCCCC3)cc2)C(C)(C)CCC1` (stereo not given), the growth is -49.1% (active) in experiment [1]; -46.6% (active) in experiment [2]; -80.5% (active) in experiment [3]; -73.4% (active) in experiment [4]; -89.1% (active) in [5]; -76.8% (active) in experiment [6]. Moreover, the growth in experiment [7] was -70% (active); in [8], -85.3% (active); in experiment [9] it was -76.1% (active); in [10] it was -81% (active); in [11], -67.2% (active); in [12], -81.9% (active). Also, the growth in experiment [13] was -59.7% (active); in [14], -45.7% (active); in experiment [15] it was -85.6% (active); in experiment [16], -56.1% (active); in [17], -94.6% (active); in experiment [18], -77% (active). Moreover, the growth in experiment [19] was -88.7% (active); in experiment [20] it was -83.4% (active).
Take `COc1ccc(/C=C(/C(=O)n2cnnn2)c2cc(OC)c(OC)c(OC)c2)cc1`: the growth is 25.1% in [1]; 15.3% in experiment [2]; 62.5% in experiment [3]; 36.7% in [4]; -4.36% (active) in experiment [5]; 49% in experiment [6]. For the same compound, the growth in experiment [7] is -7.45% (active); in [8], -7.92% (active); in experiment [9], 70.2%; in experiment [10] it was -2.57% (active); in [11] it was 15.5%; in [12] it was 8.2% (active). Besides, the growth was 15.4% in experiment [13]; 17.4% in experiment [14]; 17.9% in [15]; 13.1% in experiment [16]; 15.2% in experiment [17]; 20.1% in experiment [18]. Besides, the growth in experiment [19] was 37%; in experiment [20], 43.8%.
With `CN1CCN(CCOc2ccc(-c3cnc4c(-c5cccc(F)c5F)cnn4c3)cc2)CC1`, the growth in experiment [1] was 8.58% (active); in [2] it was -31.3% (active); in [3], -44% (active); in experiment [4], 85%; in experiment [5], 97%; in experiment [6], 25.3%. Besides, the growth was -3.66% (active) in experiment [7]; -72.5% (active) in [8]; -19.1% (active) in experiment [9]; -78.9% (active) in experiment [10]; -8.62% (active) in experiment [11]; -46.1% (active) in [12]. For the same compound, the growth is 115% in experiment [13]; 8.04% (active) in [14]; -32.4% (active) in [15]; 90.5% in [16]; -32.4% (active) in [17]; -36.1% (active) in [18]. Further, the growth was -95.8% (active) in experiment [19] and -18.7% (active) in experiment [20].
As for `O=C(/C=C(O)/C=C/c1cccc2[nH]ccc12)/C=C/c1cccc2[nH]ccc12`, the growth in experiment [1] was 95.6%; in [2] it was 14.5%; in [3], 69.4%; in [4], 73.8%; in experiment [5], 87.4%; in [6], 89.5%. In addition, the growth was 95.5% in experiment [7]; 90.4% in experiment [8]; 86.4% in [9]; 38.9% in experiment [10]; 61.5% in [11]; 38.4% in [12]. Further, the growth is 92.2% in [13]; 72.6% in experiment [14]; 45.2% in experiment [15]; 66.8% in experiment [16]; 76% in [17]; 68% in experiment [18]. The values for the growth in experiment [19] and in experiment [20] were 63.7% and 97.6%, respectively.
For `Cc1nnc(-c2ccc3c(c2)nc(/C=C/c2ccccc2)n3C2CCCCC2)o1`, the growth in experiment [1] was 91.5%; in experiment [2], 45.9%; in experiment [3], 95%; in experiment [4], 87.3%; in experiment [5] it was 84.6%; in [6], 86.5%. The growth in [7] is 76.1%; in experiment [8] it was 110%; in experiment [9], 77.4%; in experiment [10] it was 73.7%; in experiment [11] it was 49.4%; in experiment [12], 37.3%. Besides, the growth is 103% in experiment [13]; 102% in experiment [14]; 79.8% in experiment [15]; 63.5% in experiment [16]; 70.8% in [17]; 61.8% in experiment [18]. In addition, the growth in [19] is 44.3%; in [20], 72.4%.
On to `O=C(CCCCCCN1CC(=O)N2[C@H](c3ccc(Br)cc3)c3[nH]c4ccccc4c3C[C@@H]2C1=O)NO`, for which the growth in experiment [1] is 57.5%; in experiment [2], 14.7%; in experiment [3], 20.4%; in experiment [4], 43.7%; in [5], 42.4%; in experiment [6], 71.4%. The growth in experiment [7] was 67.2%; in experiment [8] it was 43.7%; in [9], 34.9%; in experiment [10] it was 46.6%; in experiment [11], 103%; in experiment [12] it was 53%. Further, the growth in experiment [13] was 31.9%; in [14] it was 57.1%; in [15], 42.6%; in experiment [16], 39.1%; in [17], 26%; in experiment [18], 13.8%. The growth was 12.3% in experiment [19] and 33.9% in [20].
Regarding `Oc1ccc(/C=C/c2ccc(O)cc2)cc1`, the growth in [1] was 56.9%; in experiment [2] it was 69.5%; in experiment [3] it was 58.9%; in experiment [4] it was 80.1%; in [5], 62.8%; in [6], 42.7%. In addition, the growth in experiment [7] is 88.1%; in [8] it was -11.4% (active); in experiment [9] it was 72.3%; in [10], 65%; in experiment [11] it was 33.3%; in experiment [12], 101%. The growth in experiment [13] is 46.9%; in [14] it was 89.2%; in [15], 39.1%; in experiment [16], 55.3%; in experiment [17], 52%; in [18], 37.4%. Further, the growth was 44.4% in experiment [19] and 76.9% in experiment [20].
